uPA surface inh – inhibitors of cell surface uPA generation; Potency, µM (titrated, usually from 38.3 µM), for inactives: top-dose activity change, negative = inhibition, hits mostly inhibitors; AID 540303; cell surface uPA generation assay, qHTS; hit rate 0.31% among 330,000; active = well fitted inhibition curve with a large enough effect; inconclusive = small, poorly fitted or top-dose-only effect; inactive = no such curve, though single readings can be large or run the other way; tested in mouse RAW 264.7 cells; note: potency is the fitted concentration of half-maximal effect; % is set by controls: 0 for no effect and ±100 for the full control effect; nearly all actives have a fitted effect of over 55% in size
PKM2 activator – PKM2 (human) enzyme activation; P14618; purified PKM2, Kinase-Glo ATP luminescence, activation; response scale: 0% is enzyme alone, no compound; Potency, µM (titrated, usually from 57.5 µM), without a hit: at the top dose activation, most hits filed as activators; AID 1631; hit rate 0.34% among 260,000; note: potency is the fitted concentration of half-maximal effect; % is set by controls: 0 for no effect and ±100 for the full control effect; nearly all actives have a fitted effect of over 55% in size
Target sequence (P14618 whole entry, looked up): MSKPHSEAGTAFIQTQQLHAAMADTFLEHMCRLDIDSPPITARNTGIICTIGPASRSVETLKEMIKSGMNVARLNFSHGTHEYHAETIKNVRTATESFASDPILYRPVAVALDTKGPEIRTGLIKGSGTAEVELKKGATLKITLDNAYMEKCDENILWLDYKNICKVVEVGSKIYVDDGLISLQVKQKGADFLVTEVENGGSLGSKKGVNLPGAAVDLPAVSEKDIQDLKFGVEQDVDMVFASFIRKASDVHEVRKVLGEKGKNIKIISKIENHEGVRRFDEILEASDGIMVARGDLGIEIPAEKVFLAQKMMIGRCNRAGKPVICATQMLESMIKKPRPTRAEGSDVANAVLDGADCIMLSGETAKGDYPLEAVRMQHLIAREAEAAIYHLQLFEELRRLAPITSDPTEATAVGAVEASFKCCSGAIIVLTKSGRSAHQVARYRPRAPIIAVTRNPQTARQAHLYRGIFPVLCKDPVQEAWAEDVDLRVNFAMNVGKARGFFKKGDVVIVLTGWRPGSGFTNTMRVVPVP
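Purified hPK-M2 (>95%) run at intermediate activity with 0.1 mM ADP and 0.5 mM PEP in 50 mM imidazole pH 7.2, KCl, MgCl2; 1 h room temperature. ATP formed read by Kinase-Glo luminescence; normalized to uninhibited and no-enzyme controls.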
TCR activator – activates T cell receptor signaling; 330,000 tested, under 10 active; primary human leukocytes, anti-CD3, IL-2 HTRF, 48 h; Potency, µM (titrated, usually from 9.22 µM), without a hit: at the top dose activation of IL-2 secretion, actives largely listed as activators; note: % of control where 0% means no effect
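Human primary leukocytes + a-CD3 beads + cpd, 48 hr; IL-2 in supernatant by HTRF (ex 320nm / em 665nm). No co-stimulatory signal supplied.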
TSHR antag – antagonists of human thyroid stimulating hormone receptor; P16473; TSHR-expressing cells, TSH-stimulated cAMP HTRF, 2 h; hits give low values; activity change, negative = inhibition, % at 11.5 µM; hit rate 0.2% among 330,000;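 active = activity change below a set negative limit, meaning inhibition stronger than a set level, cut at about -70% in these data; inconclusive = activity change between two set negative limits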; note: % is set by controls: 0 for no effect and ±100 for the full control effect
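Cell-based HTRF cAMP assay; TSHR cells + compound, TSH EC80 (4nM final), 2 h, 37 deg C. Lysis with anti-cAMP cryptate and cAMP-d2, 30 min RT, read 665/620 nm.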
Starred values were filed as active, the others as inactive; ? = inconclusive; . = no result shown; [ ] = remark or other dose. Compounds with a hit are over-represented: about 0.75% of the library has one in this group of screens. Unless noted, calls come from the whole dose curve; as a rule, active = well fitted curve in the direction sought with a large enough effect; inconclusive = small, poorly fitted or top-dose-only effect, or another doubt; inactive = no such curve, though single readings can be large; an effect the other way counts as inactive or inconclusive.

SMILES | uPA surface inh | PKM2 activator | TCR activator | TSHR antag
C/C(CCc1oc2c(Br)cc(Br)cc2c1-c1ccc(C)o1)=N\O | 7% | 16µM* | -5%[46.1 µM] | 3
O=C(Cn1ncc(Cl)c(Cl)c1=O)NC1CCCCC1 | 10µM* | . | -8% | 27
O=C1C=CC(=O)N1CCNc1ncc(C(F)(F)F)cc1Cl | -15% | 18µM* | 4% | -32
Fc1ccccc1CCNc1c2c(nc3ncnn13)CCCC2 | -8% | -5% | -1% | 4
Fc1ccccc1-c1ccc(/C=N/Nc2nc3ccccc3[nH]2)o1 | 4µM* | -23% | 2%[46.1 µM] | -1
CN(C(=O)c1cccc(NC(=O)Cc2ccc(NC(=O)C3CCCN(C(=O)C4CC4)C3)cc2)c1)C1CCC1 (stereo not drawn) | 9% | . | -4% | .
Cc1nc2nc(C)n(CCN3CCOCC3)c(=O)c2c(-c2cccc([N+](=O)[O-])c2)c1C(=O)CCCCCCCCCCN1CCC(c2ccccc2)(c2ccccc2)CC1 | -10% | . | 3% | .
CCOc1ccccc1N1CCN(C(=O)c2ccc(S(=O)(=O)Nc3ccccc3)cc2)CC1 | -9% | . | 0% | -4
Cc1ccc(C)c(NC(=O)c2cnn3ccccc23)c1 | 11µM* | -1% | -6% | -3
Cc1cc(NC(=O)Cn2cnc3c(nnn3-c3ccc(C)c(Cl)c3)c2=O)no1 | 2% | 5% | 2% | -6
O=C(C1CC1)N1CCc2cc(Br)cc(S(=O)(=O)N3CCCCCC3)c21 | 2% | -7% | -5% | -12
C=CCn1cc(/C=C/c2cc[n+](C)cc2)c2ccccc21 | 10µM* | -4% | 8% | -9
Cc1c(-n2c(SC(C)C(=O)NC(N)=O)nc3ccccc3c2=O)c(=O)n(-c2ccccc2)n1C (stereo not drawn) | -4% | 2% | 6% | 4
N/C(=N\OC(=O)N1CCOCC1)c1ccc(Br)cc1 | 10µM* | -3% | -2% | 9
C=CCSc1nsc(NC(=O)Nc2ccc(F)cc2)n1 | -18% | 0% | 0% | -82*
C/C=C\C=C/C(=O)Nc1cccc(C2=NOC3(C2)C[C@@H](C(N)=O)N(C(=O)COc2ccc(Cl)cc2)C3)c1 (stereo partly drawn) | -2% | 16µM* | -1% | 9
Cc1ccnc(N2C(=O)c3cccc4c([N+](=O)[O-])ccc(c34)C2=O)c1 | ? | -1% | 3% | -22
CCOc1ccccc1NC(=O)C(NCCc1ccc(OC)cc1)c1ccccc1 (stereo not drawn) | 6% | 7% | 3% | -73*
Cc1cnc(NC(=O)Nc2ccc(Cl)cc2)s1 | 2.2µM* | 0% | -3% | -22
CCCCc1cc(C(=O)Cc2ccccn2)c(O)cc1O | 4% | . | -5% | -4
O=[N+]([O-])c1ccc(P(=O)(Cc2ccccc2)c2ccccc2O)cc1 (stereo not drawn) | -6% | . | 5% | -2
N#C/C(=C(/O)c1ccc([N+](=O)[O-])s1)c1nc2ccccc2[nH]1 | -25% | 5% | 1% | -26
Cc1ccc(NC(=S)NCCN2CCOCC2)cc1F | -1% | 0% | 0% | 29
CCOc1ccc(CNC(=O)Cn2ccc3cc(S(=O)(=O)N4CCCCCC4)ccc32)cc1 | 1µM* | . | 1% | -4
CCOc1ncccc1C(=O)NCc1ccccc1Cl | 31% | 0% | -4% | -4
SMILES | uPA surface inh | PKM2 activator | TCR activator | TSHR antag
O=C(c1cccc(N2C(=O)C3C4C=CC(C4)C3C2=O)c1)N1CCN(c2ccccc2F)CC1 (stereo not drawn) | 2% | . | 0% | -3
COC(=O)c1cccc(Nc2c3c(nc4ccccc24)CCC3)c1 | -19% | . | -2% | -1
Cc1cc(SCc2ccccc2F)nc(=O)[nH]1 | 0% | 16µM* | 5% | -3
O=C(O)/C=C/C(=O)c1ccc2c(c1)CCc1ccccc1-2 | 5µM* | . | 2% | -29
Cc1ccc(NC2=C(Cl)C(=O)c3ccccc3C2=O)cc1 | -2% | -6% | 0%[46.1 µM] | 6
CCCn1c(-c2ccc(F)cc2)nc2c(NCCCCN(CC)CC)nc(C)nc21 | . | -3% | . | .
O=C(c1ccccc1)N1N=C(c2ccccc2)CC1c1ccccc1O (stereo not drawn) | 0% | 0% | 2% | 5
O=C(O)c1ccc(NC2=C/C(=N/S(=O)(=O)c3ccccc3)c3ccccc3C2=O)cc1 | -7% | -14% | . | -74*
COc1ccc2c(c1)C(O)C(CO)C(C(=O)O)C2 (stereo not drawn) | 1% | . | 7% | .
COc1ccc(/C=C/C(=O)O)cc1S(=O)(=O)N1CCC(C)CC1 | 1% | -5% | 0% | -10
Cc1ccc(NC(=O)CN2CCCCCC2)cc1[N+](=O)[O-] | -4% | -2% | -1% | -6
CC(C)(C)C(=O)C1=C(O)C(=O)N(Cc2ccccc2)C1c1ccccc1Cl (stereo not drawn) | 10µM* | 1% | -3% | -2
COc1cc(OC)c2c(-c3cccc(-c4cccc(C)c4)c3)cc(=O)oc2c1 | 3.2µM* | . | -5%[46.1 µM] | 15
Cn1c(=O)[nH]c(=O)c2c1nc(NCc1ccco1)n2Cc1ccccc1Cl | ? | 4% | -1% | -23
COc1ccc(-n2c(C)cc(C(=O)CN3C(=O)NC4(CCCc5sccc54)C3=O)c2C)cc1 (stereo not drawn) | 11µM* | -15% | -5%[46.1 µM] | 8
COc1cccc(CSc2nc3ccccc3[nH]2)c1 | 8.9µM* | -18% | 4%[46.1 µM] | -13
Cc1onc(-c2ccccc2)c1CNS(=O)(=O)c1ccccc1 | -2% | 10% | 4% | -7
Cc1ccc(S(=O)(=O)Nc2cccc3ncccc23)cc1 | -5% | -1% | -1% | -6
CCc1ccc(NC(=O)c2nc(S(=O)(=O)Cc3ccccc3)ncc2Cl)cc1 | . | -1%[0.46 µM] | . | -74*
CCC1CCCCN1S(=O)(=O)c1ccc(C(=O)N(CCCN(C)C)c2nc3cc4c(cc3s2)OCO4)cc1 (stereo not drawn) | -13% | 9% | 2% | 13
O=C(NCCCN1CCCC1=O)c1ccc(S(=O)(=O)Nc2cccc(C(F)(F)F)c2)cc1 | 0% | . | -4% | -1
Oc1ccc(/C=C/c2ccc3ccccc3n2)cc1 | ? | -29% | -9% | 13
Cc1ccc(S(=O)(=O)Nc2ccc(O)c3cccnc23)cc1 | 1% | 10µM* | -2% | 15
Nc1nc(N)c2cc(Sc3ccc4ccccc4c3)ccc2n1 | 2µM* | ? | 1% | -3
Nc1ccc(S(=O)(=O)c2ccc(N)c(N)c2)cc1 | -1% | 28µM* | 2% | 28
Cc1ccc2c(c1)C(=O)C(=O)N2Cc1ccc(C(F)(F)F)cc1 | 3.5µM* | . | 0% | 13
